Reference: PubChem BioAssay AID1845 (The Scripps Research Institute Molecular Screening Center, 2009)
About 490 (0.17%) of roughly 290,000 compounds were called active. Rule as the data show it: active = inhibition above about 37%; inactive = the rest. This excerpt belongs to a sample that is enriched for actives.

Assay: compounds displacing fluorescent DNA intercalator, primary screen, artefact control for HCV NS3 helicase inhibitor project, biochemical, FID fluorescence (AID 1845);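 also: 0% = vehicle and 100% = reference compound; higher means more ethidium bromide displaced from hairpin DNA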
Details: DNA fluorescent intercalator displacement, at 7.9 µM, active compounds read high

inhibition, inactive:
COc1ccc(S(=O)(=O)NNC(=O)Nc2ccc(C)cc2)c(OC)c1 -10.4%
O=C(CCN1C(=O)[C@H]2CC=CC[C@H]2C1=O)NCc1nc(-c2ccccc2)no1 -33.7%
O=C(Cc1ccc(Cl)cc1)NC1CCS(=O)(=O)C1 (configuration not stated) -2.95%
O=C(c1cc(S(=O)(=O)N2CCOCC2)ccc1Cl)N1CCOCC1 -0.42%
O=C(NCCN1CCOCC1)c1cc(-c2cccs2)nc2ccccc12 3.9%
O=C(CNC(=O)OCc1ccccc1)NC1CCCCNC1=O (configuration not stated) 0.17%
COC(=O)C1(C)NC(c2ccc(F)cc2)C2C(=O)N(c3ccccc3)C(=O)C21 (configuration not stated) 0.11%
NS(=O)(=O)c1ccc2nc(NC(=O)CS(=O)(=O)c3ccc(F)cc3)sc2c1 -3.98%
CCN(CC)c1ccc(NC(=O)CN2CCN(c3ccccn3)CC2)cc1 -17.6%
CC1CC(C)CN(S(=O)(=O)c2cccc3nonc23)C1 (configuration not stated) -7.76%
CCOC(OCC)c1ccc(/C=C\c2nccc(N)n2)cc1 -11.1%
C=CCN(Cc1nc(-c2cc(OC)c3c(c2)OCO3)oc1C)C1CCS(=O)(=O)C1 (configuration not stated) -27.8%
O=C1C(=O)N(CCN2CCOCC2)C(c2cccc(Cl)c2)/C1=C(/O)c1ccc2c(c1)OCO2 (configuration not stated) -31.7%
O=C(O)CCCN1C(=O)C2C3c4ccccc4C(c4ccccc43)[C@@H]2C1=O (some centres not stated) -12.3%
CCCCCC1CC(COc2ccccc2)OC1=O (configuration not stated) -26.6%
O=C(NCC(=O)N1CCN(c2ccccc2O)CC1)c1ccc2ccccc2c1 -38.7%
CCCNC(=O)N1CCC(c2ccc3c(c2)OCO3)CC1 -7.97%
COc1ccc(CCNC(=O)C(=O)NCC2OCCN2S(=O)(=O)c2ccc(F)cc2)cc1OC (configuration not stated) -32.4%
CCn1nnnc1SCC(=O)Nc1ccc(N(C)C)cc1 -4.25%
NC(=O)C1CCN(Cc2nc3c(Br)cc(Br)cc3c(=O)[nH]2)CC1 -3.04%

inhibition, active:
C#CCOCCOCCOCCNc1nc(N2CCN(C(=O)[C@H](CCCCN)n3cc([C@@H](N)C(C)CC)nn3)CC2)nc(N2CCN(C(=O)[C@H](Cc3ccc(O)cc3)n3cc([C@@H](N)C(C)CC)nn3)CC2)n1 (some centres not stated) 55.6%
Cc1c2cnn(CC(=O)NCCCN3CC(C)CC(C)C3)c(=O)c2c(C)n1Cc1ccc(Cl)cc1 (configuration not stated) 37.1%
